Assay results published in PubChem BioAssay.
Several values for one entry are separate records, joined by “and”; a condition that tells them apart may be missing. Identical values can stand only once.

Assay: 384-well plate pilot, post-Golgi transport modulator project, inhibition of yeast transport mutant growth (AID 636)
Conditions: absorbance 615 nm, about 18 h, stronger effect = higher value; in the data active = inhibition above about 31%; inactive = the rest

inhibition, inactive:
COc1cccc(C(c2nnnn2CCc2ccccc2)N2CCN(c3ccccc3)CC2)c1OC (stereo not given) 13.1%
CCN(CCO)C1CC(=O)N(c2ccccc2C)C1=O (stereo not given) -9.46%
CCOC(=O)C1=C(C)Nc2nnnn2C1c1c[nH]c2ccccc12 (stereo not given) -2.93%
Cc1cc(C)c(OCC(=O)Nc2ccc3c(c2)OCO3)cc1C -4%
COc1ccccc1-c1nc(C#N)c(N2CCN(c3ccccc3)CC2)o1 -3.68%
O=C1CCC(=O)N1OCCCOc1ccc(Br)cc1Cl 0.13%
CCOc1cc(C(=O)NCC2CCCO2)cc(OCC)c1OCC (stereo not given) -4.86%
COc1ccc2c(c1OC)C(=O)OC2C1c2c(cc3c(c2OC)OCO3)CCN1C (stereo not given) 1.95% and -2.86%
Cc1ccc(-c2nnn(CC(=O)N(CC3CCCO3)C(C(=O)NC(C)(C)C)c3ccc(F)cc3)n2)o1 (stereo not given) -1.07%
O=c1ccc(S(=O)(=O)N2CCC(Cc3ccccc3)CC2)c[nH]1 0.13%
Cc1[nH]c(=O)[nH]c(=O)c1S(=O)(=O)N1c2ccc(F)cc2CCC1C (stereo not given) -6.97%
NC(=O)c1ccccc1NC(=O)CN1CCOCC1 -1.87%
O=C(Nn1c(C2CC2)nc2ccccc2c1=O)c1ccco1 -3.77%
CCOc1ccc(-c2nnn(CCC(=O)O)n2)cc1OC -4.93%
O=C(CCN1C(=O)COc2ccccc21)NCCN1CCN(c2cccc(Cl)c2)CC1 -1.04%
Cc1ccc(-n2nc(-c3cccs3)cc2C(=O)NCC2CCCO2)c(C)c1 (stereo not given) -4.67%
Cc1cc(C)cc(OCCCC(=O)O)c1 -5.6%
CCN(C(=O)Cc1c(C(=O)O)[nH]c2ccccc12)c1cc(OC)ccc1OC -6.62%
C=CCSC1=C(C#N)C(c2ccccc2OCC)CC(=O)N1 (stereo not given) -5.39%
COc1ccc(Br)cc1S(=O)(=O)N1CC(C)OC(C)C1 (stereo not given) 1.73%
O=C(NCc1ccco1)c1cccn2c(=O)c3sccc3nc12 -1.2%
Cc1cc(NC(=O)C23CCC(C)(c4nc5cc(Cl)c(Cl)cc5nc42)C3(C)C)no1 (stereo not given) -3.42%
CC(NC(=O)Nc1ccccc1)C(c1cccs1)N1CCOCC1 (stereo not given) -0.38%
CCS(=O)(=O)Nc1ccc(C(=O)CC2(O)C(=O)Nc3ccccc32)cc1 (stereo not given) -5.87%
CCN(CC)C(=O)Cn1c(=O)n(Cc2ccccc2Cl)c2c1c(=O)n(C)c(=O)n2C -0.93%
CC(C)COc1nc2ccccc2nc1C(C#N)C(=O)NC1CCCCC1 (stereo not given) -4.67%
CCOC(=O)c1sc(NC(=O)CNC(=O)Cn2cnc3sc(C)c(C)c3c2=O)nc1C 1.18%
CCc1cc(=O)oc2c(CN3CCN(C)CC3)c(O)c(Cl)cc12 -2.5%
CC(=O)N1C(=O)C2(Nc3ccccc3N2)c2ccccc21 -7.16%
COc1ccc(C)cc1S(=O)(=O)N(CC(=O)O)c1ccccc1 -2.84%
COc1ccc(N2C(N)=C(C#N)C(c3cccnc3)C3=C2CC(C)(C)CC3=O)cc1 (stereo not given) -8.9%
COc1ccc(NC(=O)CN2CCN(S(=O)(=O)c3ccc(Cl)cc3)CC2)cc1 -6.18%
O=C(O)c1cccc(S(=O)(=O)N2CCOCC2)c1 -1.37%
CCn1c(C)cc(=S)c2ccccc21 1.22%
Cn1c(SCC(=O)O)nnc1C1CCCCC1 0.27%
COc1ccc(OC)c(NC(=O)CCN2CCN(c3ccccc3F)CC2)c1 -4.93%
O=C(CSc1ncnc2c1oc1ccccc12)Nc1ccccc1C(F)(F)F -5.6%
Cc1ccc(S(=O)(=O)NCCC(=O)OCn2nnc3ccccc3c2=O)cc1 -2.37%
CCOc1ccc2nc(SCC#N)c(C#N)cc2c1 -3.2%
O=C(Nc1cccnc1)c1ccc2c(c1)OCO2 -5.33%
